Results published in PubChem BioAssay AID2435 (The Scripps Research Institute Molecular Screening Center, 2010).
Screen size: about 320,000 compounds; about 1,000 (0.31%) were called active.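 How the source made its calls: active means activation above the mean of all tested compounds plus 3 SD, cutoff set per screening run (cut at about 20% in these data); inactive means the rest.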 What follows is part of a selection rich in actives, with near analogues and random picks from the rest.

Each compound was assayed against Oxytocin receptor (Homo sapiens) (UniProt P30559) (assay: oxytocin receptor activation by calcium flux – fluorescence, CHO-OTR cells, Fluo-8 calcium, primary screen (AID 2435;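 further: peak over basal fluorescence ratio from a 100 s FLIPR kinetic read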)). Details: Fluo-8 calcium fluorescence, at 3 µM, hits give high values, normalized: DMSO 0%, oxytocin 100%.
Sequence of Oxytocin receptor (Homo sapiens) (P30559 whole entry, looked up): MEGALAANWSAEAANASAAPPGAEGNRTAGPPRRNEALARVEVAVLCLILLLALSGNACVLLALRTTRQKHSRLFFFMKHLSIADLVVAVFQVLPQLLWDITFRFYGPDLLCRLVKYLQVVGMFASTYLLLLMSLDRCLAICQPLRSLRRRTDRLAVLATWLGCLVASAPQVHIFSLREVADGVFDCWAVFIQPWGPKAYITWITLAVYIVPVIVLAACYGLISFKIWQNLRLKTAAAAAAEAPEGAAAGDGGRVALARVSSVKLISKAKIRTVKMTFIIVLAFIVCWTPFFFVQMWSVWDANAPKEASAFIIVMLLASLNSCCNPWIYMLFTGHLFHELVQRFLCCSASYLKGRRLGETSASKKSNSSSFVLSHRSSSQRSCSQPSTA

| Structure (SMILES) | activation |
| --- | --- |
| Brc1ccc(C2=CC(c3ccco3)n3ncnc3N2)cc1 (stereo not given) | 16.4% (inactive) |
| CC(=O)Nc1ccccc1Sc1ccc2c3c(cccc13)C(=O)N(c1ccc(C)cc1)C2=O | -0.75% (inactive) |
| Cc1ccc(OCC(=O)NNC(=S)NCc2ccccc2)cc1 | -1.15% (inactive) |
| O=C(C1CCCN1S(=O)(=O)c1ccc(Br)cc1)N1CCOCC1 (stereo not given) | -0.61% (inactive) |
| COc1ccc(NS(=O)(=O)c2ccc(NC(=O)c3ccc(N(C)S(C)(=O)=O)cc3)cc2)cc1 | 2.34% (inactive) |
| CCCn1nc2cc(C(=O)NCc3ccccc3)ccc2c1OCC | -2.12% (inactive) |
| CNC(=O)c1csc(Cc2c(Cl)sc3ccc(Cl)cc23)n1 | -2.05% (inactive) |
| O=C(NNC(=S)NC(=O)c1cn(-c2ccccc2)nc1-c1ccccc1)c1ccncc1 | 21.2% (active) |
| Cc1cccc(CN2CCC(CNC(=O)Nc3ccc(F)c(Cl)c3)CC2)c1 | 28.2% (active) |
| O=C(NCc1ccccc1)C(c1ccccc1)N(C(=O)c1csnn1)c1ccc(F)cc1 (stereo not given) | 1.2% (inactive) |
| CN(C)CCCN(C(=O)c1ccc(S(=O)(=O)N2CCCc3ccccc32)cc1)c1nc2ccc(F)cc2s1 | 15.5% (inactive) |
| COc1ccccc1CNS(=O)(=O)c1cc2c3c(c1)CCC(=O)N3CCC2 | 2.19% (inactive) |
| Cc1csc2nc(O)c(C(=O)NCCN3CCOCC3)c(=O)n12 | 0.15% (inactive) |
| CCCC(=O)NC(=S)Nc1ccc(CN2CCOCC2)cc1 | 1% (inactive) |
| CC(=O)Oc1ccccc1C(=O)Nc1ncc([N+](=O)[O-])s1 | 20% (active) |
| CCCCC(=O)NNC(=S)NC(=O)C(c1ccccc1)c1ccccc1 | 68.1% (active) |
| O=C(COc1ccc(Cl)cc1)NC(=S)Nc1ccccc1N1CCOCC1 | -0.94% (inactive) |
| O=C(c1cccnc1)N1CCN(S(=O)(=O)c2cccs2)CC1 | 0.18% (inactive) |
| COc1ccc(/C=C2\SC(=S)N(CCC(=O)Nc3cccc(C(=O)O)c3)C2=O)cc1OC | -0.74% (inactive) |
| CCc1ccc(-c2nn(-c3ccccc3)cc2CSC(=N)N)cc1 | 24.2% (active) |
| NS(=O)(=O)c1ccc(CNC(=O)c2cccc(S(=O)(=O)N3CCc4ccccc43)c2)cc1 | -0.73% (inactive) |
| CCC(C(=O)OCC(=O)Nc1ccc(C(=O)Nc2ccc(OC)cc2)cc1)c1ccccc1 (stereo not given) | 5.16% (inactive) |
| CN1C(=O)c2cccc3c(N)ccc(c23)C1=O | 84.9% (active) |

| Structure (SMILES) | activation |
| --- | --- |
| CNC[C@H](CC1CCCCC1)NC[C@H](NCCC1CCCC1)[C@H](C)O | 3.53% (inactive) |
| CCCn1nc(C(=O)N2CCCc3ccccc32)c2ccccc2c1=O | -1.8% (inactive) |
| COc1ccc(N2C(=O)c3cccc4cccc(c34)C2=O)nn1 | -0.24% (inactive) |
| CCOC(=O)C1=C(NC(=S)NC(=O)c2ccccc2)c2ccccc2CC1(C)C | 25.1% (active) |
| CCOC(=O)/C=c1\s/c(=C\c2ccc(C#N)cc2)c(=O)n1CC(=O)Nc1cccc(C)c1C | 0.18% (inactive) |
| CC1=CC(C)(C)NC(=S)N1c1ccccc1 | -0.69% (inactive) |
| COc1ccc(CNC(=O)CCC(=O)Nc2nnc(C(C)C)s2)cc1 | -0.01% (inactive) |
| Cc1c(CCOC(=O)CC23CC4CC(CC(C)(C4)C2)C3)sc[n+]1Cc1ccc([N+](=O)[O-])cc1 | -1.22% (inactive) |
| Cc1ccccc1CCNC(=O)C1CCC(=O)N(Cc2ccc(Cl)cc2)C1 (stereo not given) | -1.42% (inactive) |
| COc1cc(NC(=O)CN2C(=O)NC(C)(c3ccc(OC(F)F)cc3)C2=O)cc(OC)c1OC (stereo not given) | 2.87% (inactive) |
| Cc1ccc2c(c1)N(CC(=O)N1CCC(C)CC1)C(=O)c1cccnc1O2 | 1.7% (inactive) |
| Cc1ccc2c(c1)N(CC(=O)N1CCCc3ccccc31)C(=O)C(C)O2 (stereo not given) | -1.51% (inactive) |
| COc1cc(NC(=O)CSC(=S)N2CCCC2)c(OC)cc1Cl | -1.55% (inactive) |
| CCCCCCCCCCOC(=O)Cn1c(COc2cccc(OC)c2)[n+](C)c2ccccc21 | 21.5% (active) |
| COc1ccc(N2CCC(N3CCN(C)C(CCO)C3)CC2)cc1 (stereo not given) | -0.23% (inactive) |
| CCCCCN(C(=O)CCC(=O)OCC(=O)NCc1ccc(OC)cc1)c1c(N)n(CCCC)c(=O)[nH]c1=O | -0.95% (inactive) |
| CN(C)CCN(C(=O)C1=COCCO1)c1nc2ccc(Cl)cc2s1 | 1.72% (inactive) |
| O=C(NCCC1CCCCN1S(=O)(=O)c1ccc(Cl)cc1)C(=O)NCc1ccco1 (stereo not given) | -1.1% (inactive) |
| Cc1ccc(C(=O)NNC(=O)C(C)Oc2ccc3ccccc3c2)o1 (stereo not given) | 1.07% (inactive) |
| O=C(Nc1ccc(O)cc1)c1ccc(NC(=O)c2ccco2)cc1 | 1.38% (inactive) |
| CCNC(=S)NNC(=O)Cc1ccccc1 | 1.03% (inactive) |
| Cc1ccc(NC(=O)CN(C)C(=O)c2cccc(S(=O)(=O)N3CCCC3)c2)cc1 | -1.01% (inactive) |
| COc1cc(OC)c2ccc(=O)oc2c1C(CCN1CCN(c2ccccc2)CC1)c1ccc2c(c1)OCO2 (stereo not given) | -1.49% (inactive) |

| Structure (SMILES) | activation |
| --- | --- |
| CN(C)CCCN(C(=O)c1ccc(S(=O)(=O)N2CCCCCC2)cc1)c1nc2cc3c(cc2s1)OCCO3 | 3.02% (inactive) |
| Cc1cccn2c(=O)c(/C=C(\C#N)C(N)=O)c(N3CCCCCC3)nc12 | -2.52% (inactive) |
| NC(=O)c1ccsc1NC(=O)COC(=O)COc1ccc(C=O)cc1 | 16.4% (inactive) |
| Cc1cc(C)c(S(=O)(=O)N2C=CC(C(F)(F)F)=NCC2)c(C)c1 | 0.69% (inactive) |
| CN(c1ccccc1)c1ccc(/C=c2\s/c(=C(/C#N)C(=O)C(C)(C)C)n(Cc3ccco3)c2=O)cc1 | 20.3% (active) |
| COc1ccc(C2C=C(c3ccc(Br)cc3)Nc3nc(NS(C)(=O)=O)nn32)cc1 (stereo not given) | 20.5% (active) |
| Cc1nc(CN2CCN(C(=O)CCc3nnc(Cc4c[nH]c5ccccc45)o3)CC2)cs1 | -0.27% (inactive) |
| COc1ccc(NS(=O)(=O)c2ccc(Oc3c(C#N)cccc3C#N)cc2)cc1 | 21.2% (active) |
| CN(CCc1ccccc1)C(=O)c1cccc(NC(=O)Cc2ccc([N+](=O)[O-])cc2)c1 | 13.1% (inactive) |
| C=CCN1C(=NC(=O)COc2ccccc2)SC2CS(=O)(=O)CC21 (stereo not given) | 1.7% (inactive) |
| Cc1onc(-c2ccccc2)c1C(=O)NNC(=S)NC(=O)c1ccc(F)cc1 | 32.9% (active) |
| c1ccc(-c2cc3c(NCC4COc5ccccc5O4)ncnc3s2)cc1 (stereo not given) | -2.32% (inactive) |
| O=C(NC1CC1)C1=C[C@H](c2c[nH]c3ccccc23)C[C@H](OCc2ccc(CO)cc2)O1 | -0.84% (inactive) |
| Cc1cccc(NC(=S)NCCc2ccc(Cl)cc2)c1C | -1.48% (inactive) |
| CCc1noc(C)c1C(=O)NNC(=O)c1ccc(F)cc1 | 0.43% (inactive) |
| O=C(Cc1c(F)cccc1Cl)Nc1ncc([N+](=O)[O-])s1 | 8.99% (inactive) |
| O=c1c2ccccc2nc2n1C(CSc1ccc(Cl)cc1)CN2 (stereo not given) | 25.6% (active) |
| Cc1ccc(-c2cc(C(=O)NN)n[nH]2)o1 | -1.85% (inactive) |
| COc1ccc(C(=O)NNC(=O)c2cc(C)[nH]n2)cc1 | -1.68% (inactive) |
| CSc1nnc(SCc2nc3sc(C(=O)O)c(C)c3c(=O)[nH]2)s1 | 6.08% (inactive) |
| CCCc1ccc(OCC(=O)NNC(=S)NC(=O)c2ccco2)cc1 | 31.6% (active) |
| COc1cccc2cc(S(=O)(=O)c3ccc(C)cc3)/c(=N/NS(=O)(=O)c3ccc(C)cc3)oc12 | -0.02% (inactive) |
| Cc1cc(F)ccc1N1CCC(N2CCN(C)C(CCO)C2)CC1 (stereo not given) | 0.09% (inactive) |

| Structure (SMILES) | activation |
| --- | --- |
| C=CCOc1cccc(C2C(C(=O)c3ccc(C)o3)=C(O)C(=O)N2CCCn2ccnc2)c1 (stereo not given) | -0.44% (inactive) |
| Cc1ccc(O)c(NC(=O)COc2cc(C)ccc2C)c1 | 0.92% (inactive) |
| COc1cc(/C=C(\C#N)c2nc3c(s2)CC(C)CC3)ccc1O (stereo not given) | 12.7% (inactive) |
| CCCCOc1ccc(CON(C(C)=O)C(C)=O)cc1Cl | -0.28% (inactive) |
| O=C(O)/C=C/c1ccc(OCCCF)cc1 | 0.01% (inactive) |
| C/C(=N\NS(=O)(=O)c1ccc(Cl)cc1)c1ccc(NC(=O)c2ccco2)cc1 | 24.5% (active) |
| Cn1c(=O)c(=O)n(C)c2cc(S(=O)(=O)CCC(=O)N3CCCCC3)ccc21 | -0.07% (inactive) |
| O=C(NCc1ccco1)/C(=C/c1cccc([N+](=O)[O-])c1)NC(=O)c1ccco1 | -0.34% (inactive) |
| N#C/C(=C/c1ccc(N2CCCCC2)o1)C(=O)NCCc1c[nH]c2ccccc12 | 27.2% (active) |
| COc1cc(C(F)(F)F)c(C(=O)N(C)c2ccc(Cl)cc2)cn1 | -1.66% (inactive) |
| COc1cc(NC(=O)NCC2CCN(Cc3ccc(C)cc3)CC2)cc(OC)c1OC | 1.34% (inactive) |
| Cc1nn(C)cc1N1C(=O)c2cccc3c(N)ccc(c23)C1=O | 70.2% (active) |
| O=c1c2ccccc2nc2n1C(CSCc1ccccc1)CS2 (stereo not given) | 0.87% (inactive) |
| C[C@@H]1O[C@@H](OC[C@H]2O[C@@H](Oc3c(-c4ccc(O)cc4)oc4cc(O)cc(O)c4c3=O)[C@H](O)[C@@H](O)[C@@H]2O)[C@H](O)[C@H](O)[C@H]1O | -0.01% (inactive) |
| CCN1/C(=C\c2ccc3ccccc3[n+]2CC)Sc2cc(C)ccc21 | 23.2% (active) |
| Cc1nc(-c2ccc(Cl)cc2)sc1C1(C)CC(c2ccccc2F)=NO1 (stereo not given) | -0.58% (inactive) |
| Cc1ccc(NC(=O)C(CC(=O)O)C2CCCO2)c(C)c1 (stereo not given) | -0.43% (inactive) |
| CCCN(CC(=O)Nc1ccccc1OC)C(=O)CCC(=O)c1ccc(F)cc1 | -2.01% (inactive) |
| CC(Oc1cccc(Cl)c1)C(=O)Nc1ccc(S(=O)(=O)Nc2ncccn2)cc1 (stereo not given) | 1.17% (inactive) |
| Nc1ncnc2c1ncn2[C@@H]1O[C@H](CNCc2cccn2-c2nccs2)[C@@H](O)[C@H]1O | -0.14% (inactive) |
| O=C(Nc1ccc(S(=O)(=O)Nc2ncccn2)cc1)C12CC3CC(CC(C3)C1)C2 | -0.32% (inactive) |
